Measured values published in PubChem BioAssay.

Tests used:
[1] = tested on: Botulinum neurotoxin type F light chain protease (Clostridium botulinum); assay: Clostridium botulinum type F light chain protease inhibitors, microsphere substrate cleavage, validation (AID 588459); details: multiplex microsphere protease substrate cleavage assay, flow cytometry; at 10 µM; active compounds read high
[2] = molecular target: Botulinum neurotoxin type A (Clostridium botulinum) (UniProt P0DPI0); assay: BoNT/A light chain protease inhibitors, biochemical, multiplex microsphere flow cytometry, validation set (AID 588460); details: at 10 µM, active compounds read high
[3] = molecular target: Lethal factor (Bacillus anthracis) (UniProt P15917); assay: Bacillus anthracis lethal factor inhibition, microsphere flow cytometry protease assay, validation at 10 µM (AID 588461); details: multiplex microsphere protease cleavage assay, active compounds read high

Measured: inhibition

COc1ccccc1C(=O)c1cc2ccc(O)cc2oc1=O
inactive: [1] -0.4% | [2] 0.1% | [3] 2.7%

CC(=O)N(CCC(Cc1ccccc1)c1ccco1)Cc1ccco1 (centres undefined)
inactive: [1] 1.4% | [2] 1.7% | [3] 0.3%

CCn1cc(C(=O)O)c(=O)c2cnc(N3CCNCC3)nc21
inactive: [1] 0.1% | [2] 1% | [3] -7.3%

CN(C)c1nc(N(C)C)nc(N(C)C)n1
inactive: [1] 6.4% | [2] 2.6% | [3] -4.2%

O=c1cc(CN2CCN(c3cccc(Cl)c3)CC2)c2cc(O)c(-c3ccccc3)cc2o1
inactive: [1] -1.3% | [2] -1.5% | [3] -0.5%

COc1ccc2cc(C(=O)OC(C)C)sc(=O)c2c1OC
inactive: [1] 0% | [2] 1.8% | [3] -5.8%

Cc1cccc(CN2CCN(C(c3ccccc3)c3ccc(Cl)cc3)CC2)c1 (centres undefined)
inactive: [1] -0.2% | [2] -2% | [3] -9.2%

CNS(=O)(=O)c1ccc(C)cc1
inactive: [1] -3.1% | [2] -0.5% | [3] -3.3%

COc1ccc(-c2c[n+](CC(=O)OC3CC(C)CCC3C(C)C)c3n2CCC3)cc1 (centres undefined)
inactive: [1] 0.9% | [2] 0.1% | [3] -5.8%

COc1ccc2oc(=O)c(C(=O)Nc3ccccc3-c3ccccc3)cc2c1
inactive: [1] 3.1% | [2] 0.3% | [3] -1.6%

Brc1c(NC2=NCCN2)ccc2nccnc12
inactive: [1] -5.6% | [2] -0.8% | [3] -2.9%

COc1cc(CC(=O)NCCc2ccc(S(N)(=O)=O)cc2)cc(OC)c1OC
inactive: [1] 4.1% | [2] 1.6% | [3] 6.5%

CCN1C(=O)C(CC(=O)Nc2ccc(OC)cc2)N(CCc2ccc(F)cc2)C1=S (centres undefined)
inactive: [1] 0.2% | [2] 1.4% | [3] 1.4%

C#CCOc1ccc2c(C)cc(=O)oc2c1
inactive: [1] -2.9% | [2] -2.2% | [3] 4.6%

COc1ccc2c3c([nH]c2c1)C1(NCC3)C(=O)Nc2ccccc21 (centres undefined)
inactive: [1] -3% | [2] -0.7% | [3] -4.5%

COc1ccc(C(=O)N2c3cc4c(cc3C(C)=CC2(C)C)OCO4)cc1
inactive: [1] 3.7% | [2] 0% | [3] 4%

CCOC(=O)C1=C[C@]2(CC)CCCN3CCc4c(n1c1ccccc41)[C@@H]32
inactive: [1] 1.3% | [2] -0.9% | [3] -7.9%

CC[N+](C)(C)c1cccc(O)c1
inactive: [1] 1.7% | [2] -0.2% | [3] 0.7%

CCOc1ccc(N2C(=O)CNC2=S)cc1
inactive: [1] -1.7% | [2] -1.5% | [3] -3.8%

Nc1ccc2cn[nH]c2c1
inactive: [1] -8.4% | [2] -2.9% | [3] -16.3%

COc1cccc2c1C(=O)O/C2=C/c1ccc2c(c1)OCO2
inactive: [1] -0.9% | [2] -0.8% | [3] 2.1%

CC(C)C12CN3CC(C(C)C)(CN(C1)C3c1ccccc1)C2O (centres undefined)
inactive: [1] 1.7% | [2] 1.2% | [3] 7%

COC(=O)c1ccc(NC(=O)c2ccccc2SC)cc1
inactive: [1] -4.7% | [2] -0.2% | [3] -5.4%

O=C(CCCCCCCC(=O)c1ccccc1)c1ccccc1
inactive: [1] -2% | [2] -2.3% | [3] -9.8%

O=C(NCc1ccccc1Cl)NC(=O)c1ccccc1
inactive: [1] -1.4% | [2] 0.8% | [3] 6.8%

COc1ccc(CCNC(=O)C(=O)Nc2ccc3c(c2)OCO3)cc1OC
inactive: [1] 1.8% | [2] -0.8% | [3] -0.3%

CCn1nc(C(=O)O)c(=O)c2cc3c(cc21)OCO3
inactive: [1] 5.7% | [2] 0.6% | [3] 0.2%

O=C(CC1SC(=O)NC1=O)Nc1ccc(Cl)cc1 (centres undefined)
inactive: [1] -1.9% | [2] 0.8% | [3] -0.5%

CC(C)(Oc1ccc(CCNC(=O)c2ccc(Cl)cc2)cc1)C(=O)O
inactive: [1] -1.2% | [2] 0.1% | [3] 8.7%

COc1ccc(C)cc1S(=O)(=O)Nc1ccc(F)cc1
inactive: [1] 1.1% | [2] -0.3% | [3] 0.5%

O=C(O)c1ccc(N2C(=O)/C(=C\c3ccccc3)N=C2c2ccccc2)cc1
inactive: [1] 1% | [2] -1.6% | [3] 4.4%

CC1=C(C)C(=O)C(CCCCC#CCCCC#CCO)=C(C)C1=O
inactive: [1] -2.1% | [2] 0.4% | [3] -2.3%

COc1ccc(C(=O)CC2OC(=O)c3c2ccc(OC)c3OC)cc1 (centres undefined)
inactive: [1] 0.2% | [2] 0.7% | [3] 3.4%

COc1ccccc1NC(=O)C12CCC(C)(C(=O)C1)C2(C)C (centres undefined)
inactive: [1] -1% | [2] 0.8% | [3] 0.3%

CC(=O)N1CCn2c3c(c4cc(C)ccc42)CCCC31 (centres undefined)
inactive: [1] 3.1% | [2] -0.3% | [3] -2.3%

COc1ccc2nc(NC(=O)Nc3ccccc3)sc2c1
inactive: [1] -3.1% | [2] -2.6% | [3] -2.7%

CCOc1ccccc1OCCOc1ccc(F)cc1
inactive: [1] 0.7% | [2] -1.2% | [3] 6.2%

CC(C)CC(=O)Nc1ccc2oc(-c3ccncc3)nc2c1
inactive: [1] 1.4% | [2] 0.3% | [3] -2.1%

CCOc1cc2c(cc1OCC)C(c1ccccc1)N(c1ccc(C(=O)O)cc1)C(=O)C2 (centres undefined)
inactive: [1] -1.8% | [2] -0.7% | [3] -5.2%

COc1cccc2c(=O)c(C/C=C(/C)Cl)c(C)[nH]c12
inactive: [1] 1.2% | [2] -1.6% | [3] 3.4%

O=C(CCC(=O)NCCO)NCCO
inactive: [1] 1.2% | [2] 0.4% | [3] 6.9%

Nc1nc2c(ncn2COC(CO)CO)c(=O)[nH]1
inactive: [1] -0.4% | [2] -1.1% | [3] -4.8%

COc1cc2c(cc1OC)CN(C(=O)c1ccc(S(=O)(=O)N(C)c3ccccc3)cc1)CC2
inactive: [1] 0.9% | [2] 0.6% | [3] 3.4%

COc1cc2c(cc1OC)-c1cc(OCc3ccccc3Cl)nc(=O)n1CC2
inactive: [1] -0.4% | [2] 0.1% | [3] 0.1%

COc1cccc(/C=C/C(=O)c2c(O)cc(C)oc2=O)c1O
inactive: [1] 7% | [2] 1.7% | [3] 5.4%

O=C1NC2(Nc3ccccc31)C(=O)Nc1ccc(Br)cc12 (centres undefined)
inactive: [1] -0.5% | [2] -1% | [3] 6.8%

Nc1cc(-c2ccncc2)c[nH]c1=O
inactive: [1] -3.2% | [2] -2% | [3] -5.1%

O=C(N1CCCC1)C12CC3CC(C1)CC(C(=O)N1CCCC1)(C3)C2
inactive: [1] -1.6% | [2] -2.5% | [3] -8%

COc1ccc(C2C(=O)c3ccccc3C2=O)cc1
inactive: [1] 0.5% | [2] -0.4% | [3] -3.8%

CCOc1ccc(NC(=O)N[C@@H](CCSC)C(=O)OC)cc1
inactive: [1] -0.6% | [2] -1.8% | [3] -4.6%

CCOc1ccc2nc(N/C(N)=N/S(C)(=O)=O)nc(C)c2c1
inactive: [1] 2.1% | [2] -0.1% | [3] 2.4%

O=C1OC(Nc2ccc3c(c2)OCO3)c2ccccc21 (centres undefined)
inactive: [1] 0.9% | [2] -1.8% | [3] -5.7%

CCCCCCCCNC(C)C(O)c1ccc(SC(C)C)cc1 (centres undefined)
inactive: [1] -4.9% | [2] -1.5% | [3] -9.4%

CC(C)(Sc1cc(C(C)(C)C)c(O)c(C(C)(C)C)c1)Sc1cc(C(C)(C)C)c(O)c(C(C)(C)C)c1
inactive: [1] 0% | [2] -2.2% | [3] -7.4%

COCCNC(=O)CSc1ccc(Cl)cc1
inactive: [1] 1.8% | [2] 0.7% | [3] 1.4%

Cc1cc(O)c(C(C)C)cc1C1(c2cc(C(C)C)c(O)cc2C)OC(=O)c2ccccc21
inactive: [1] -0.9% | [2] -0.3% | [3] -8.1%

O=C1OC(=O)C2C1[C@@H]1CC[C@H]2O1 (some centres undefined)
inactive: [1] 1.3% | [2] 0.8% | [3] -0.9%

CN(C)CCOC(C)(c1ccccc1)c1ccccn1 (centres undefined)
inactive: [1] 1.4% | [2] 0.5% | [3] -3.8%

COc1ccc(-c2cc(=Nc3ccc(C)cc3)c3ccccc3o2)cc1
inactive: [1] -2.2% | [2] -0.6% | [3] 2.9%

Cc1cc(=O)[nH]c(=S)[nH]1
inactive: [1] -3.5% | [2] -3.3% | [3] -7.5%

CC/C(=C1/C(=O)CC(C)(C)C(C(=O)OC)C1=O)N1CCCC1 (centres undefined)
inactive: [1] -4.4% | [2] -1.4% | [3] -9.3%

CN1CCN(CCCN2c3ccccc3Sc3ccc(Cl)cc32)CC1
inactive: [1] -3.9% | [2] -3.2% | [3] -10.3%

Cc1ccc(OCCCCn2ccnc2C)c(C)c1
inactive: [1] -5.4% | [2] -1.6% | [3] -1.6%

CCc1cc2c(=O)c(-c3ccc(F)cc3)c(C)oc2cc1OCC(=O)O
inactive: [1] 3.9% | [2] 2.2% | [3] -1.1%

O=C(/C=C/c1ccc(Cl)cc1)NCCc1ccccc1
inactive: [1] -4% | [2] 0.4% | [3] 2.3%

COc1cccc2cc(-c3ccccc3)c(=O)oc12
inactive: [1] -1.9% | [2] -1.7% | [3] 1.7%

CCCN1CCC(NC(=O)Nc2ccc(Br)cc2)CC1
inactive: [1] 0.5% | [2] -1.7% | [3] -2%

COc1ccc(C2=CC(=O)C=CC2=O)cc1
inactive: [1] -4.7% | [2] -1.3% | [3] -4.1%
